Compound activity deposited in PubChem by several laboratories.
Shown are actives, neighbours in structure and some others; about 4.3% of the full set was active somewhere.
HSF-1 act: increases HSF-1 driven luciferase reporter signal; NIH3T3-HGL HSF-1 luciferase reporter, MG132, 8 h; 100% = twice DMSO control signal; activation, % at 9 µM; actives 1.7% (n = 300,000); AID 504408;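 active means mean replicate activation of at least 50% with a set share of replicates each reaching 50%; inconclusive means only one of those two conditions met; inactive means mean below 50% and too few replicates reaching it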;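 further: 0% = median of the neutral control wells and 100% = twice that signal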
esBAF inh: inhibitors of esBAF chromatin remodeling in mouse ES cells | Bmi1-luciferase knock-in reporter, 24 h; 100% = twice the neutral-well signal | reporter increase, % at 12.5 µM | actives 2% (n = 350,000) | AID 602393; in the data active means activation above about 40%; inconclusive means no clear call, values can overlap the other calls;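 further: 0% = median of the plate's neutral control wells and 100% = double that signal; a rise in the Bmi1 reporter signal indicates esBAF inhibition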
HSF1 inh: HSF1 inhibition | NIH3T3-HGL HSE-luciferase, MG132-induced, luminescence 8 h; hits give low values | activity change, negative = inhibition, % at 7.5 µM (by protocol) | actives 0.77% (n = 300,000);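 active means more than half of replicate wells show activity change below -50%, luminescence cut by over half; inconclusive means some wells, but at most half, below -50%; inactive means no replicate well below -50%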;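 further: luciferase reports HSF-1 transcriptional activity via heat shock element; 0% = median of DMSO wells and -100% = zero luminescence signal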
MITF act: increases MITF-driven TRPM1 promoter luciferase signal | SK-MEL-5 TRPM1-promoter luciferase, 24 h; % of positive control, neutral wells = 0 | activation, % at 12.5 µM | actives 0.75% (n = 300,000);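 active means mean activation of at least 80% with every replicate also reaching 80%; inconclusive means mean reaches 80% but some replicate falls short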;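 further: 0% = neutral control wells and 100% = parthenolide positive control wells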
SMARCA2 activ: SMARCA2 function activation, primary screen. AID 652017. MG213 cells, MMTV-luciferase reporter, dexamethasone, overnight. actives 1% (n = 370,000). activation, % at 9.1 µM; in the data active means activation above about 7.8%;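 further: 0% = vehicle wells and 100% = reference activator wells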
Wnt bcat act: activates Wnt/beta-catenin signaling in a reporter cell assay | activator, plate reader | activation, % at 9.35 µM | actives 1.2% (n = 300,000); in the data active means activation above about 30%, passing the limit was not always enough; inconclusive means no clear call, values can overlap the other calls;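 further: 0% = neutral control wells and 100% = positive control wells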
Starred values were filed as active, the others as inactive; ? = inconclusive; / = no result shown.

SMILES	HSF-1 act	esBAF inh	HSF1 inh	MITF act	SMARCA2 activ	Wnt bcat act
O=C(COC(=O)c1n[nH]c2ccccc12)NC(=O)NC1CCCC1	/	-9.1	/	-0.4	-0.3	-0.1
N#C/C(=C\c1cc([N+](=O)[O-])c(N2CCOCC2)cc1N1CCOCC1)c1nc2ccccc2[nH]1	-0.5	-6.1	0.4	18.1	-0.3	/
C[C@@H]1CN([C@@H](C)CO)C(=O)c2cc(NS(=O)(=O)c3ccccc3)ccc2O[C@@H](C)CCCCO[C@@H]1CN(C)S(=O)(=O)c1cn(C)cn1	/	0.3	/	/	/	/
Cc1nn2c(-c3ccccc3)ccnc2c1-c1ccccc1	-18.6	/	1.5	?	-3.6	40.4*
CC1(C(=O)NS(=O)(=O)c2ccc(Cl)cc2)CCN1C(=O)c1cccc(F)c1 (stereo not given)	/	-4.5	/	/	-4.2	-0.7
C[C@@H]1CN([C@@H](C)CO)C(=O)c2cc(NC(=O)c3ccccc3)ccc2O[C@@H](C)CCCCO[C@@H]1CN(C)C(=O)Nc1ccccc1	/	4.0	/	/	/	/
COC(=O)/C=C1/N/C(=N\c2nc(C)cc(C)n2)N(c2ccc(C)c(C)c2)C1=O	90.9*	4.9	55.2	7.9	-0.9	/
Cc1cccnc1Nc1nc(-c2ccc(O)cc2)cs1	14.4	57.7*	-4.5	101.2*	4.5	/
CCS(=O)(=O)N1CCCC(c2nc(-c3cccc(OC)c3)no2)C1 (stereo not given)	13.5	67.4*	20.3	56.0	3.5	10.1
C[C@@H]1CN([C@H](C)CO)C(=O)c2cc(NS(C)(=O)=O)ccc2O[C@H]1CN(C)Cc1ccc(C(=O)Nc2ccccc2N)cc1	/	4.9	/	/	/	/
Cc1c(C(=O)Nc2nc3ccccc3[nH]2)oc2ccc(Br)cc12	18.1	/	-3.9	38.8	-0.8	6.5
COc1ccc2cc(C(N)=O)c(=Nc3ccccc3)oc2c1	5.2	/	3.4	102.3*	6.5	?
COc1ccc(Nc2nc(-c3cccnc3)cs2)c(OC)c1	-16.4	56.7*	-2.5	57.2	1.6	2.7
CC(=O)c1cnn(-c2nc3c(C)cccc3s2)c1C	2.2	22.4	10.6	10.9	-0.9	/
COc1ccc(CNC(=O)CN(Cc2ccccc2)C(=O)CCC(=O)Nc2nccs2)cc1	70.3*	/	24.1	-3.1	3.6	-0.9
O=C(C[C@H]1CC[C@@H](NC(=O)C2CC2)[C@@H](CO)O1)NCc1ccncc1	/	-1.0	/	/	/	/
COc1cccc(NC(=O)CN(C)CC(=O)Nc2ccc3c(c2)OCO3)c1	/	4.9	/	-5.1	1.8	-4.0
CO[C@@H]1CN(C)C(=O)c2cc(NS(=O)(=O)CC(F)(F)F)ccc2OC[C@@H](C)N(Cc2cccnc2)C[C@@H]1C	/	0.3	/	/	/	/
CO[C@H]1CN(C)C(=O)c2cc(NC(=O)Nc3c(C)noc3C)ccc2OC[C@H](C)N(CC2CC2)C[C@H]1C	/	-2.8	/	/	/	/
CC(=O)Nc1ccc(Oc2nc(-c3ccccn3)nc3ccccc23)cc1	21.4	/	8.6	43.5	7.9*	4.9
CCOC(=O)N1CCN(C(=O)COC(=O)c2ccc(O)cc2O)CC1	12.5	-0.8	11.5	-7.2	-2.8	1.3
C[C@@H]1CN([C@H](C)CO)C(=O)c2cc(NS(=O)(=O)c3cn(C)cn3)ccc2O[C@@H](C)CCCCO[C@@H]1CN(C)S(=O)(=O)c1cn(C)cn1	/	4.5	/	/	/	/
Nc1ccc2nc(-c3ccccn3)[nH]c2c1	-55.0	25.7	-57.2*	46.7	6.4	/
Cc1cc(C(=O)COC(=O)c2ccc(NC(=O)CC#N)cc2)c(C)n1C1CC1	/	68.1*	/	50.4	4.3	8.5
C[C@@H]1CN([C@@H](C)CO)C(=O)Cc2cc(N(C)C)ccc2O[C@H]1CN(C)Cc1ccc(Cl)c(Cl)c1	/	-1.7	/	/	/	/
SMILES	HSF-1 act	esBAF inh	HSF1 inh	MITF act	SMARCA2 activ	Wnt bcat act
COc1cccc(NC(=O)C[C@H]2CC[C@@H]3[C@H](COc4ccc(NC(=O)C5CCOCC5)cc4C(=O)N3C)O2)c1	/	-1.4	/	/	/	/
CCN1CCCC1CN(Cc1cc2ccc(C)cc2[nH]c1=O)C(=S)Nc1cccc(OC)c1 (stereo not given)	59.8*	/	14.2	13.0	-0.3	-0.4
O=C(N[C@@H]1CC[C@@H](CCNS(=O)(=O)Cc2ccccc2)O[C@@H]1CO)c1cnccn1	/	3.2	/	/	/	/
CNC[C@H]1Oc2ccc(NC(=O)Cn3cnnn3)cc2C(=O)N([C@H](C)CO)C[C@@H]1C	/	-2.2	/	/	/	/
C[C@H](CO)N1C[C@H](C)[C@@H](CN(C)Cc2ccc3c(c2)OCO3)Oc2ccc(NC(=O)Nc3cccc4ccccc34)cc2CC1=O	/	-2.0	/	/	/	/
CCNC(=O)C[C@@H]1CC[C@@H]2[C@H](COC[C@@H](O)CN2Cc2ccncc2)O1	/	-4.0	/	/	/	/
COc1cc2c(cc1OC)C(c1cc3cc4c(cc3[nH]c1=O)OCO4)N(C(=O)C1CC1)CC2 (stereo not given)	-1.1	-3.1	2.2	-5.0	-1.9	-2.3
Cc1ccccc1S(=O)(=O)N[C@@H]1CC[C@H](CCn2cc(-c3ccc(F)cc3)nn2)O[C@H]1CO	/	9.4	/	/	/	/
O=C(Nc1ccc(F)cc1)c1ccc2c(=O)n3c(nc2c1)CCCCC3	35.5	57.5*	24.0	68.3	-1.2	16.6
CO[C@@H]1CN(C)C(=O)c2cc(NC(=O)C3CCC3)ccc2OC[C@H](C)N(Cc2ccncc2)C[C@H]1C	/	1.9	/	/	/	/
CCCCN(CC)C(=S)Nc1ccc2nc(N3CCN(C)CC3)cc(C)c2c1	-55.3	-11.7	-55.6*	8.0	-3.5	10.3
C[C@@H]1CCCCO[C@H](CN(C)S(=O)(=O)c2ccc(F)cc2)[C@@H](C)CN([C@@H](C)CO)C(=O)c2cc(N(C)C)ccc2O1	/	4.8	/	/	/	/
COc1ccc(-c2ccc3ccccc3n2)cc1	39.4	/	1.2	47.7	5.6	9.1
O=C(N/N=C/c1sc(=O)n(-c2ccccc2)c1Cl)c1ccccc1	66.1*	/	34.9	59.9	3.7	75.0*
N/C(Cc1nc(-c2ccc(Cl)cc2)cs1)=N/O	12.6	?	1.5	/	-0.7	36.9*
COc1ccc(OC2C(=O)N(Cc3ccc4c(c3)OCO4)C2c2sccc2C)cc1 (stereo not given)	-80.2	0.7	-75.1*	1.0	-3.3	-2.7
CNC[C@H]1Oc2c(NS(=O)(=O)c3cccs3)cccc2C(=O)N([C@@H](C)CO)C[C@H]1C	/	-0.9	/	/	/	/
CCC(Sc1nc(C)cc(C)n1)C(=O)NC1=NN=C(c2ccc(C)cc2)CS1 (stereo not given)	-71.5	7.9	-73.9*	-1.9	-3.7	-1.4
CCC(=O)Nc1ccc2c(c1)C(=O)N(C)C[C@@H](OC)[C@@H](C)CN(Cc1cncnc1)[C@@H](C)CO2	/	2.9	/	/	/	/
COc1ccc2nc(Nc3ccccc3)sc2c1	67.6*	36.8	11.5	94.7*	4.7	14.2
COCCN1C(=O)c2ccc(C(=O)Nc3nccs3)cc2C1=O	-5.2	-6.2	-0.8	-3.8	-1.9	1.0
CC(Cc1ccccc1)NC(=O)c1cc2ccccc2o1 (stereo not given)	43.5	82.1*	38.2	67.3	1.5	29.2
Cc1ccc(C(=O)O/N=C(\N)c2ccccn2)c(C)c1	-89.7	-83.3	-89.1*	-94.8	-7.6	11.6
O=C(NC(=S)Nc1ccccc1)C1CCCCC1	26.5	41.1*	13.7	50.2	2.7	5.8
COc1ccccc1Oc1ccc(N/C=C/C(=O)c2ccco2)cc1	-28.1	86.8*	-24.2	59.5	3.4	16.3
COc1ccc2c3n([n+]([O-])c2c1)CCN=C3c1ccc(Cl)cc1	/	41.5*	/	15.3	3.4	9.2
